# Screening results (PubChem)
# Rows were chosen to be rich in hits. Some 2.8% of all compounds tested hit in one or more screens of this group.
# GASC-1 inh = human JMJD2C demethylase inhibition | Q9H3R0 | GST-JMJD2C(1-420) H3K9me3 demethylation, DELFIA europium | inhibition, % at 2.35 µM | 0.069% of 330,000 active | AID 2099;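 active means more than half of a compound's replicate wells show inhibition beyond 50%, single wells judged on their own value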;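 further: signal counts dimethyl H3K9 product captured on neutravidin plate; 0% = median of DMSO wells and 100% = 0.3 times that DMSO median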
# PP5 inh = inhibitors of human protein phosphatase 5 (PP5); purified PP5c, OMFP substrate fluorescence; inhibition, % at 6.7 µM; 0.18% of 320,000 active;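 active means inhibition above the campaign's mean inhibition across all tested compounds plus 3 SD, cut at about 9.5% in these data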;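 further: 0% = DMSO only and 100% = 100 µM cantharidin control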
# PG9 binder = binds the HIV-1 gp120 antibody PG9. TR-FRET gp120-PG9 antibody binding. inhibition, % at 6.7 µM. 0.43% of 360,000 active. AID 624416; in the data active means inhibition above about 8.5%
# NR1D1 modulator = modulators of human Rev-erb alpha DNA binding; activity, % at 10 µM; 0.79% of 370,000 active; P20393; Rev-erbα–FITC-DNA binding, fluorescence polarization, 90 min;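 active means activity above about 14%, limit read from the data; passing the limit was not always enough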;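 further: 0% = DMSO wells with 35 nM protein and 100% = DMSO wells with 750 nM protein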
# Target sequence (P20393 whole entry, looked up): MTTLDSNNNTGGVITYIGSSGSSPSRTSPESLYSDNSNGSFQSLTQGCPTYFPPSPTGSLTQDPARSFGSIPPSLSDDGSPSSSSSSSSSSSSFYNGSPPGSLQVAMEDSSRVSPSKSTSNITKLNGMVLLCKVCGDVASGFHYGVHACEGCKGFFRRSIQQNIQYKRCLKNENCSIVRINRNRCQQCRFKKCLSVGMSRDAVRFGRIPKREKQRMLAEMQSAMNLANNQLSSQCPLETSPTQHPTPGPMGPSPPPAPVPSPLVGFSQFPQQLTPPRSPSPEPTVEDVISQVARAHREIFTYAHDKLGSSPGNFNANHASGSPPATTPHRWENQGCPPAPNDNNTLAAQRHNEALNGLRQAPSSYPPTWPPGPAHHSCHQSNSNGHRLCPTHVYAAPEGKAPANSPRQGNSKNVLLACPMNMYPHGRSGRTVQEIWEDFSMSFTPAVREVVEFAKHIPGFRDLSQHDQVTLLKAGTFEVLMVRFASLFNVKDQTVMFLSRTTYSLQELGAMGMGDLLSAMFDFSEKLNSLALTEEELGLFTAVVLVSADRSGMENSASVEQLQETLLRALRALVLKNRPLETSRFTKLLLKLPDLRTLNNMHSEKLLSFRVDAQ
# proKLK7 act = activates the human kallikrein-7 zymogen; purified proKLK7, EDANS-DABCYL substrate fluorescence; 100% is mature enzyme control, 0% vehicle; activation, % at 7 µM; 0.9% of 370,000 active; AID 652039;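 active means activation above the mean of all tested compounds plus 3 SD, computed per campaign excluding outliers beyond control limits, cut at about 13% in these data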
# PP1 inh = blocks human PP1-alpha phosphatase, a PP5 counter-screen | P62136 | purified PP1alpha, OMFP fluorescence | inhibition, % at 6.7 µM | 0.9% of 320,000 active;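 active means inhibition above the mean inhibition of all tested compounds plus 3 SD, computed separately for each screening campaign, cut at about 15% in these data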
# PP1 confirm = human PP1 phosphatase inhibition, confirmation; shares compounds with PP1 inh; purified PP1alpha, OMFP substrate fluorescence; inhibition, % at 6.7 µM; 52% of 1,900 active; AID 2358;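 active means mean PP1 inhibition above a set limit taken from the earlier primary screen, cut at about 15% in these data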
# PP5 counter = inhibits human PP5 phosphatase in PP1 counter-screen. shares compounds with PP1 inh. AID 2360. purified PP5c, OMFP fluorescence. inhibition, % at 6.7 µM. 4% of 1,900 active;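 active means mean PP5 inhibition over triplicate wells above about 9.5% taken from the earlier PP1 screen, limit read from the data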
# * marks the source's active call; other numbers are inactive results; . = not tested or not shown.
SMILES,GASC-1 inh,PP5 inh,PG9 binder,NR1D1 modulator,proKLK7 act,PP1 inh,PP1 confirm,PP5 counter
Cc1cccc(C(=O)Nc2ccc3c(c2)C(=O)NC3=O)c1,-17,1,0,-3,-98,-2,.,.
N#Cc1c(N2CCN(C(=O)c3ccccc3Cl)CC2)nc(-c2ccccc2)c2c1CCCC2,-4,0,1,-4,-34,-2,.,.
CCc1ccc(Nc2n[n+](-c3ccccc3)c(-c3c(Cl)cccc3Cl)s2)cc1,-1,-4,0,5,0,31*,3,2
COc1cc(-c2nnc(SCC(=O)NN=Cc3c[nH]c4ccccc34)n2-c2ccccc2)cc(OC)c1OC,.,.,.,5,0,.,.,.
O=C(O)c1cc(-c2ccccc2)n(-c2ccc(F)cc2)n1,-16,2,-1,-4,0,29*,18*,-3
CN1c2ccccc2Oc2nnc(N3CCN(Cc4ccccc4)CC3)cc21,-7,2,-2,-1,5,-3,.,.
O=c1cc(O)nc(SCc2ccccc2)n1-c1ccc(Cl)cc1,1,1,0,-6,0,21*,4,-2
COC(=O)[C@]12C[C@H](CC(=O)N3CCSCC3)C(=O)N(CCC3=CCCCC3)C1=C[C@H](C1CCCC1)O[C@@H]2C,.,.,.,-3,1,.,.,.
Cc1ccc2nc(N3C(=O)C(O)=C(C(=O)c4ccc(C)o4)C3c3cccc(O)c3)sc2c1 (stereo not drawn),15,2,0,-5,1,25*,27*,9.7*
O=C1NCN(c2ccccc2)C12CCN(CCCC(c1ccc(F)cc1)c1ccc(F)cc1)CC2,.,4,-1,2,0,19*,-9,5
Nc1ccc(C2=Nc3cccc4cccc(c34)N2)cc1,11,.,-2,-3,-1,.,.,.
CCN(CC(=O)NCc1ccc(Cl)cc1)C(=O)c1cnc(Cl)c(Cl)c1,3,4,0,0,0,0,.,.
N#Cc1c(N)c(C#N)c(-c2ccc(O)cc2)c2c1CCCC2,-15,4,-3,-8,0,3,.,.
NC(=O)c1ccc2c(=O)n3c(-c4cc(Cl)c(N)c(Cl)c4)csc3nc2c1,12,2,-2,-21,0,6,.,.
O=C(NC(C(=O)N/N=C/c1cc([N+](=O)[O-])ccc1O)c1n[nH]c(=O)c2ccccc12)c1ccccc1 (stereo not drawn),-17,4,-3,0,0,27*,18*,1
O=C(CCN1C(=O)/C(=C\c2ccccc2)SC1=S)Nc1ccc(C(=O)O)cc1,18,2,-1,-2,0,20*,9,0
Cc1cccnc1Nc1nc(-c2ccccn2)cs1,-7,6,1,5,0,28*,36*,5
C=CCN(CC=C)C(=O)c1c(OC)cccc1OC,-3,1,0,-2,0,5,.,.
CCOC(=O)N1CCN(Cc2nc(N)nc(Nc3ccc(Oc4ccccc4)cc3)n2)CC1,2,2,-1,-1,0,23*,4,-1
Cc1cc(C)c2sc(NNC(=O)c3ccc(S(=O)(=O)N4CCc5ccccc5C4)cc3)nc2c1,-25,4,1,-5,-1,24*,37*,-2
C=CCN1[C@H](C)COc2cc(F)ccc2S1(=O)=O,.,.,.,0,0,.,.,.
O=C(N[C@@H]1CC[C@H]2SC[C@H](C(=O)O)N2C1=O)OCC1c2ccccc2-c2ccccc21,.,.,.,3,-1,.,.,.
O=C(N/N=C/c1cccc(O)c1)c1cc(-c2ccccc2)nc2ccccc12,-9,3,0,5,1,5,.,.
C=C(C)[C@@H]1CC=C(C)CC1,.,.,.,-3,.,.,.,.
O=C(O)CCCN1C(=O)/C(=C\c2ccccc2OCc2ccccc2)SC1=S,-27,4,-2,6,1,19*,13,-2
SMILES,GASC-1 inh,PP5 inh,PG9 binder,NR1D1 modulator,proKLK7 act,PP1 inh,PP1 confirm,PP5 counter
COCCN(C(=O)COC(=O)c1cc2c(s1)CCC2)c1c(N)n(Cc2ccccc2)c(=O)[nH]c1=O,8,-2,0,-26,0,18*,5,-5
COc1ccccc1/C=C/C=N/n1c(-c2cc(-c3ccccc3)n[nH]2)n[nH]c1=S,-3,2,4,2,-3,22*,27*,3
CC1=C(C(=O)OCc2ccccc2)C(c2ccc(-c3ccccc3)cc2)NC(=O)N1CCCCCC(=O)O (stereo not drawn),14,-1,0,1,0,19*,3,-4
CCCCCCCCCCCCCCCCn1cc[n+](C)c1,-4,3,-2,4,0,25*,-12,1
CCOC(=O)[C@]12CCCC3=C1N(CCC3)C(=O)[C@@H](CC(=O)NCc1ccc(C)o1)C2,.,.,.,3,0,.,.,.
O=C(Nc1cccnc1)c1ccc(Cl)c(S(=O)(=O)N2CCCC2)c1,-12,2,-2,2,0,38*,-4,-8
CCCCC(=O)N1CCN(C(=O)c2ccc3nc(C)n(C4CCCC4)c3c2)CC1,.,.,.,-4,0,.,.,.
O=C(O)c1cc(-c2ccc(Cl)cc2)n(-c2cccc(Cl)c2)n1,-11,1,0,4,0,50*,49*,1
COc1ccc(-c2cn3cccnc3n2)cc1NC(=O)C(C)C,8,1,-2,-2,8,-9,.,.
COc1ccc(N=c2ssnc2Cl)cc1,49,2,.,.,.,2,.,.
COc1ccc2c(c1OC)C(=O)OC2CC(=O)c1ccc(O)c(O)c1 (stereo not drawn),0,3,-2,-2,0,-1,.,.
COCCn1c(C)cc(C2=NNC(=Nc3ccc(OC)cc3)SC2)c1C,-4,1,.,.,.,20*,8,-3
CCN(CC)c1ccc(/C=N/NC(=O)Cc2nnc(NC(=O)Nc3ccccc3)s2)cc1,0,1,-1,4,-3,20*,25*,-3
Cc1ccc(CCNC(=O)c2coc3nc4ccccc4nc23)cc1,-3,0,-5,22,3,1,.,.
CCOC(=O)c1sc(-c2ccc(Cl)cc2Cl)nc1O,5,-2,4,-4,-3,21*,21*,-4
COc1ccc(-c2cc(C(=O)NCC(c3ccccc3)N(C)C)c3ccccc3n2)cc1OC (stereo not drawn),2,1,-1,-3,2,0,.,.
